Data reported in the supplement of paper PMC10849652.
Targets with a hit are over-represented here; the source holds about 8,800 in all. About 0.5% of all pairs of compound and target were hits.

Legend:
Assay in all cases: log2 fold change, soluble protein after heating vs DMSO (PISA); higher = thermal stabilisation; K562 lysate, 10 uM; active = over 0.2 and 3.5 SD of the protein, either way, in both replicates (recomputed)
[1] = compound: C1=CC=C(C=C1)[C@H](COC2=CC3=C(C=C2)NC(=O)N3)NC(=O)C4=CC=CN(C4=O)CC5=CC(=C(C=C5)F)F
Outline: (§1)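 Quantification was by TMTpro 16plex LC-MS/MS with equalised channel sums, applied to the supernatant after 21,000xg for 90 min. Samples were crude K562 extract at 1 mg/mL protein in PBS pH 7.4 with 1 mM MgCl2, treated with 10 μM compound for 30 min, heated for 3 min across 48°C-58°C, pooled and brought to 0.5% NP-40 at 4°C. Values are log-two fold changes in thermal stability relative to solvent controls, from duplicates.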

[2] = compound: CC1=C(SC2=C1C(=N[C@H](C3=NN=C(N32)C)CC(=O)N)C4=CC=C(C=C4)Cl)C
Outline: as §1

[3] = compound: CC1=C2C(=CC=C1)N=C(N(C2=O)C3=CC=CC=C3C)CN4C=NC5=C(N=CN=C54)N
Outline: as §1

[4] = compound: Cc1sc2c(c1C)C(c1ccc(Cl)cc1)=N[C@@H](CC(=O)OC(C)(C)C)c1nnc(C)n1-2
Outline: as §1

[5] = compound: c1ccc([C@@H]2C[C@H]2NC2CCNCC2)cc1
Outline: as §1

Measured: log2 fold change

RPS9 (UniProt P46781)
inactive: [1] 0.003 | [2] 0.038 | [3] -0.007 | [4] 0.1 | [5] 0.124

SAP30 (UniProt O75446)
Chain of UniProt O75446 (O75446 whole entry, looked up): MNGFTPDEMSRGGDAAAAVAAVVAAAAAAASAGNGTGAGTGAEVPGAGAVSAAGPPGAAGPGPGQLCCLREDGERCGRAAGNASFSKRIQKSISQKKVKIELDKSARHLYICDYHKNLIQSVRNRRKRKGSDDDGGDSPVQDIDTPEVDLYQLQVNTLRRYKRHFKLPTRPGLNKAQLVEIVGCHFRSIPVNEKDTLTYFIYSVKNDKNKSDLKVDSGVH
inactive: [1] 0.029 | [2] -0.029 | [3] 0.009 | [4] 0.014 | [5] -0.026

RNF2 (UniProt Q99496)
Chain of UniProt Q99496 (Q99496 whole entry, looked up): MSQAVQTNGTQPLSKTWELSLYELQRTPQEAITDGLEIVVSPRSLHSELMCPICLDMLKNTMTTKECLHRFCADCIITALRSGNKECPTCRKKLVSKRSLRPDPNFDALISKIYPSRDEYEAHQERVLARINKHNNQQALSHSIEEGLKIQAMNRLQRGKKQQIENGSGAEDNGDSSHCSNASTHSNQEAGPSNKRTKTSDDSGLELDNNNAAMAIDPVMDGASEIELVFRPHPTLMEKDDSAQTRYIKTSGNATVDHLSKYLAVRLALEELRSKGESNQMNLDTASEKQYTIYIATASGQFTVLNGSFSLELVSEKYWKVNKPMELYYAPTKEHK
inactive: [3] 0.03 | [4] -0.091 | [5] 0.343

SERINC3 (UniProt Q13530)
Chain of UniProt Q13530 (Q13530 whole entry, looked up): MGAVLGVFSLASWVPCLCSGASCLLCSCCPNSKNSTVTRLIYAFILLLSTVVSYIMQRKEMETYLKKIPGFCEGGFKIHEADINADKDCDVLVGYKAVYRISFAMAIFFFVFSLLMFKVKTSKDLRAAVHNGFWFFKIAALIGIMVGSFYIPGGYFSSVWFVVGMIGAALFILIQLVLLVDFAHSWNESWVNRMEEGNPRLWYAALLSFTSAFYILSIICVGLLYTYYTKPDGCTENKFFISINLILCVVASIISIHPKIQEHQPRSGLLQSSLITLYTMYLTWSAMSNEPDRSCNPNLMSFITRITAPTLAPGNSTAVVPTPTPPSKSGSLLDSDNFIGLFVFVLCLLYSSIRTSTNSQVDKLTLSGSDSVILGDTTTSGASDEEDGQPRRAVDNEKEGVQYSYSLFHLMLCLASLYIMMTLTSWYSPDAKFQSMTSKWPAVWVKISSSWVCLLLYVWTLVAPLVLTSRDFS
inactive: [1] 0.109 | [2] -0.016 | [3] 0.028 | [4] -0.056 | [5] -0.175

RTTN (UniProt Q86VV8)
Chain of UniProt Q86VV8 (Q86VV8 whole entry, looked up): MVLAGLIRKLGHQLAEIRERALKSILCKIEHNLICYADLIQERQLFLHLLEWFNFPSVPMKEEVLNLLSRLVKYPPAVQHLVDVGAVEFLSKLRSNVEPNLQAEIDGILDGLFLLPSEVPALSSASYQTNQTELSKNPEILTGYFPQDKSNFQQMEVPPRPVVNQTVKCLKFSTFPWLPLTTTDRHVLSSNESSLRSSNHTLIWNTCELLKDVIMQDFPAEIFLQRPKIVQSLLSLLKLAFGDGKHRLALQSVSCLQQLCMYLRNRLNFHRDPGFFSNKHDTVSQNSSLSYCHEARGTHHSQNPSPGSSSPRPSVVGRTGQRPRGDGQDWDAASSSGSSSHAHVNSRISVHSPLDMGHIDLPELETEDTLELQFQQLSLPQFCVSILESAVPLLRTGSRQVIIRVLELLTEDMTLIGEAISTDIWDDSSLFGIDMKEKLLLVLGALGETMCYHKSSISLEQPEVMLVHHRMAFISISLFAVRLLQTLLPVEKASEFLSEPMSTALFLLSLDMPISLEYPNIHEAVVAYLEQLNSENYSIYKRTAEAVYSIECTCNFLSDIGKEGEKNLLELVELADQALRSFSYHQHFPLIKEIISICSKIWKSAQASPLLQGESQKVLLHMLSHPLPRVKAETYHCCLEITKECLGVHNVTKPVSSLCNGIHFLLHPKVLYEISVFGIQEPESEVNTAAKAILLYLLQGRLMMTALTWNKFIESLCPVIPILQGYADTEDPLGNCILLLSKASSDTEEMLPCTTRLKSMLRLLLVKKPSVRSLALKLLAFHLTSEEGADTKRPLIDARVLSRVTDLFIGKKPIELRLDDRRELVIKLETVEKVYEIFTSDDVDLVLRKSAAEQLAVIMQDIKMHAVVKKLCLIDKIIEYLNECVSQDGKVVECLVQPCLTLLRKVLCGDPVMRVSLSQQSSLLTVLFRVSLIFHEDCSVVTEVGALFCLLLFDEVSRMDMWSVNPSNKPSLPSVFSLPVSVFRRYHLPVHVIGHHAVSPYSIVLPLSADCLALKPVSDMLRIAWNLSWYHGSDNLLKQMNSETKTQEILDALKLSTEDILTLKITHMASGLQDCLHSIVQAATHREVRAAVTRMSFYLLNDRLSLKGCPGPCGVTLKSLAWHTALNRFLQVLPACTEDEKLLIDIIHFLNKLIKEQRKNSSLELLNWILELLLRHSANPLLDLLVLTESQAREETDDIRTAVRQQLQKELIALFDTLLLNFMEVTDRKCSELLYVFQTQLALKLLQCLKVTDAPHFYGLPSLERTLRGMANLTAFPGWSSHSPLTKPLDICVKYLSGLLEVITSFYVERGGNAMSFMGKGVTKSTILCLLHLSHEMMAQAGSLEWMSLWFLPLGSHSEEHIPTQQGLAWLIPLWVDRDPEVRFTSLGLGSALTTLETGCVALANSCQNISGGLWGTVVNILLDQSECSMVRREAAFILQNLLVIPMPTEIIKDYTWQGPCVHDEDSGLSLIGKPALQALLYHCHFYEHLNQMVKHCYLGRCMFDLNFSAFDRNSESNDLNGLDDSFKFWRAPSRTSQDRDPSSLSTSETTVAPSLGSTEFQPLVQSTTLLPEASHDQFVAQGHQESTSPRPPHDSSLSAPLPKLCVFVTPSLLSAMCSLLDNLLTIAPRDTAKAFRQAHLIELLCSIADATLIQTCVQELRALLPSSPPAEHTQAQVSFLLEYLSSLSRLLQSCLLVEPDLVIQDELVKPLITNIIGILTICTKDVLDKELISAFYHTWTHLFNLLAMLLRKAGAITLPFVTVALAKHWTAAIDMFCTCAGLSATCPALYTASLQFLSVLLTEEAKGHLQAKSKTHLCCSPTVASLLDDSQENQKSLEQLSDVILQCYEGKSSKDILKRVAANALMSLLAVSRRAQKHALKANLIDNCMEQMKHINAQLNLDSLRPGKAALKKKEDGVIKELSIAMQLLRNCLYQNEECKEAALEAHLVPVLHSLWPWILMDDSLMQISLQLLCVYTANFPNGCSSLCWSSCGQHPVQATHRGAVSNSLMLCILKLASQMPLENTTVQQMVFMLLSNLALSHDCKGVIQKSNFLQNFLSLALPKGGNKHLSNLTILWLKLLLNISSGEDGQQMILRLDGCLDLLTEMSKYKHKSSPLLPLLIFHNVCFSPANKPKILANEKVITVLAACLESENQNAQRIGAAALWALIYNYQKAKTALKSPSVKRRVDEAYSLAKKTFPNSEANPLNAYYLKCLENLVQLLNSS
inactive: [1] 0.089 | [2] -0.033 | [3] -0.289 | [4] 0.046 | [5] 0.024

RYR1 (UniProt P21817)
inactive: [1] -0.011 | [2] -0.028 | [4] -0.093 | [5] -0.055

SATB2 (UniProt Q9UPW6)
Chain of UniProt Q9UPW6 (Q9UPW6 whole entry, looked up): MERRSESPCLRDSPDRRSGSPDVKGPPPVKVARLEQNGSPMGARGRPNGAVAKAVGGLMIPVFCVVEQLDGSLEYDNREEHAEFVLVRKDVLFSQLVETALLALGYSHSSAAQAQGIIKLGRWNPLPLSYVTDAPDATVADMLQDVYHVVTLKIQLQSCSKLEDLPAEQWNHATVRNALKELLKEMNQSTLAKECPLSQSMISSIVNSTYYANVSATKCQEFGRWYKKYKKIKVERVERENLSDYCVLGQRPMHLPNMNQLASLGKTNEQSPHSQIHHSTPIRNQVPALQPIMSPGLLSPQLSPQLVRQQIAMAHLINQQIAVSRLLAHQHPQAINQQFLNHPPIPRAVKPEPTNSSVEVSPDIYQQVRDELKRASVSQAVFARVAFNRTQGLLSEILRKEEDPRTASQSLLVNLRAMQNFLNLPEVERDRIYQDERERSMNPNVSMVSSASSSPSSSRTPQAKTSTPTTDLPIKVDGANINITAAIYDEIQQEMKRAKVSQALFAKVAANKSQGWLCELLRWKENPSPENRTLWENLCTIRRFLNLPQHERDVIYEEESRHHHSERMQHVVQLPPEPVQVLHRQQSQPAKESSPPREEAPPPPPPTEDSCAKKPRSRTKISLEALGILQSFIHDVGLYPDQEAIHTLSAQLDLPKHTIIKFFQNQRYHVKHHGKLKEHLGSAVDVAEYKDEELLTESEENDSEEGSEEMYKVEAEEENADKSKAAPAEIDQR
inactive: [3] -0.019 | [4] 0.021 | [5] -0.045

RXRA (UniProt P19793)
Chain of UniProt P19793 (P19793 whole entry, looked up): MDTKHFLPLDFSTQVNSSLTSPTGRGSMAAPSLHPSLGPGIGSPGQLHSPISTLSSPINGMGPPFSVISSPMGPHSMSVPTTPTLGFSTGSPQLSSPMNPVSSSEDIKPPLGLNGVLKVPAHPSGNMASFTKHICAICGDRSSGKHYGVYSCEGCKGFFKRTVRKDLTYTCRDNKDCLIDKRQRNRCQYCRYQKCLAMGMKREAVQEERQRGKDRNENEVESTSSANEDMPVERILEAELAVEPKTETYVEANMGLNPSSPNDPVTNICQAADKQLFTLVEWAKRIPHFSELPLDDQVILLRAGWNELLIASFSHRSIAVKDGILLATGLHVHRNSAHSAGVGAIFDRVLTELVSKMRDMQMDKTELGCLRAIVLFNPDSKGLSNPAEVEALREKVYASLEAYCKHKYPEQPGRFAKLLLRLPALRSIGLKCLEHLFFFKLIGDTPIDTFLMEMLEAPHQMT
inactive: [4] 0.167 | [5] -0.149

RBM45 (UniProt Q8IUH3)
inactive: [5] -0.026

RHAG (UniProt Q02094)
Chain of UniProt Q02094 (Q02094 whole entry, looked up): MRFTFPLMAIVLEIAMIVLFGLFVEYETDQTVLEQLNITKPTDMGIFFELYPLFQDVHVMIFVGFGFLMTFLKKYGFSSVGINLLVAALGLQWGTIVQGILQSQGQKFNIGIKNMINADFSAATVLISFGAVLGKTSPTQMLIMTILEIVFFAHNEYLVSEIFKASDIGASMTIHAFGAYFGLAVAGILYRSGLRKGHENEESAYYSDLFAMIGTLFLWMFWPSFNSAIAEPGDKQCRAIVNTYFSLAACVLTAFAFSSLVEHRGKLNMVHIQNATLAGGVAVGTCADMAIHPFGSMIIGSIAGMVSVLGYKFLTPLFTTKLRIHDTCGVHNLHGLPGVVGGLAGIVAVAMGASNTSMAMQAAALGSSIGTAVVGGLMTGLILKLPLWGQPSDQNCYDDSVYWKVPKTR
inactive: [1] 0.033 | [2] -0.076 | [3] 0.145 | [4] -0.066 | [5] -0.143
